Experimental data published in PubChem BioAssay (EPA / NIEHS).
Records with an inconclusive call do not appear. A structure can be active in one record and inactive in another. Activity calls are given as the source filed them. Rule for the calls, unless noted: active = hit-call score of the fitted dose curve at least 0.9, where 1 is the maximum; inactive = score below 0.9.

What was measured:
[1] = ATG_NFI_CIS: Attagene CIS-FACTORIAL HepG2 Assay for human Nuclear Factor I (NFI) (AID 2282989); conditions: HepG2 cis-regulatory reporter, NFI response element transcription; actives raise or lower the signal
Method in brief: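 Multiplexed cis-reporter system in human HepG2 cells reports native TF activity as reporter mRNA induction 24 h post-dose. Fragments labelled with 6-FAM, HpaI-digested and resolved by capillary electrophoresis; activity fitted both directions versus DMSO.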

[2] = target: Myc proto-oncogene protein (Homo sapiens) (UniProt P01106); assay: ATG_Myc_CIS: Attagene CIS-FACTORIAL HepG2 Assay for human Myelocytomatosis (Myc) Proto-Oncogene Transcription Factor (AID 2282990); conditions: HepG2, Attagene cis-reporter transcription factor activity; actives raise or lower the signal
Method in brief: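 HepG2 cells transiently transfected with multiple cis-promoter-driven reporter transcription units, so endogenous TF activity is read. After 24 h compound exposure, reporter mRNA was quantified by RT-PCR, 6-FAM labelling, HpaI digestion and capillary electrophoresis; bidirectional fit versus DMSO.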

[3] = ATG_NRF2_ARE_CIS: Attagene CIS-FACTORIAL HepG2 Assay for human Nuclear Factor Erythroid 2 Related Factor 2 (NFR2) response to Antioxidant Response Elements (ARE) (AID 2282992); conditions: HepG2 Attagene ARE/NRF2 reporter, transcription factor activity; actives raise or lower the signal
Method in brief: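 Using transiently transfected HepG2 cells exposed for 24 h, reporter mRNA levels were determined by RT-PCR with fluorescent primer extension and capillary electrophoresis, analysed for gain or loss of signal against DMSO.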

[4] = ATG_Oct_MLP_CIS: Attagene CIS-FACTORIAL HepG2 Assay for human Octamer-Binding Transcription Factor (Oct) (AID 2282993); conditions: HepG2 Attagene cis-factorial Oct reporter, mRNA; actives raise or lower the signal
Method in brief: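 After 24 h compound exposure, transfected HepG2 cells were lysed for total RNA; reporter-specific cDNA was PCR-amplified, fluorescently labelled and sized by capillary electrophoresis. Bidirectional curve fitting used DMSO as baseline.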

[5] = target: Cellular tumor antigen p53 (Homo sapiens) (UniProt P04637); assay: ATG_p53_CIS: Attagene CIS-FACTORIAL HepG2 Assay for human p53 Transcription Factor (AID 2282994); conditions: HepG2 p53 cis-element reporter, Attagene mRNA; actives raise or lower the signal
Method in brief: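 In HepG2 cells, reporter transcription units under cis-regulatory promoters were transiently introduced. Following 24 h treatment, RNA was processed to labelled, digested cDNA fragments read by capillary electrophoresis; fitting was bidirectional versus DMSO.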

[6] = target: Peroxisome proliferator-activated receptor gamma (Homo sapiens) (UniProt P37231); assay: ATG_PPARg_TRANS: Attagene TRANS-FACTORIAL HepG2 Assay for human Peroxisome Proliferator-activated Receptor-gamma (PPARg) (AID 2283007; active = hit-call score of the fitted dose curve at least 0.9, where 1 is the maximum)
Method in brief: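 Endpoint reflects upward reporter mRNA change versus DMSO controls. Setup: transiently transfected HepG2, GAL4-UAS reporters driven by chimeric NR-Gal4, 24 h incubation, RT-PCR with capillary electrophoresis read-out.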

[7] = target: Nuclear receptor subfamily 1 group I member 2 (Homo sapiens) (UniProt O75469); assay: ATG_PXR_TRANS: Attagene TRANS-FACTORIAL HepG2 Assay for human Pregnane X Receptor (PXR) (AID 2283008; active = hit-call score of the fitted dose curve at least 0.9, where 1 is the maximum)
Method in brief: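 Multiplexed TRANS reporter panel in HepG2; this component tracks PXR-Gal4-driven reporter mRNA after 24 h dosing, measured by RT-PCR with capillary electrophoresis fluorescence, fitted against DMSO.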

[8] = target: Retinoic acid receptor alpha (Homo sapiens) (UniProt P10276); assay: ATG_RARa_TRANS: Attagene TRANS-FACTORIAL HepG2 Assay for human Retinoic Acid Receptor alpha (RARa) (AID 2283005; active = hit-call score of the fitted dose curve at least 0.9, where 1 is the maximum)
Method in brief: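 HepG2 cells transiently transfected with multiple reporter units expressing chimeric RARα-GAL4 fusion, with GAL4-UAS-driven reporters. After 24 h compound exposure, reporter mRNA induction quantified by RT-PCR and capillary electrophoresis with fluorescent labeling; gain-of-signal fitted relative to DMSO control.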

[9] = target: human Peroxisome Proliferator-activated Receptor alpha (PPARa), PPARA (gene 5465) (UniProt Q07869); assay: ATG_PPARa_TRANS: Attagene TRANS-FACTORIAL HepG2 Assay for human Peroxisome Proliferator-activated Receptor alpha (PPARa) (AID 2283001; active = hit-call score of the fitted dose curve at least 0.9, where 1 is the maximum)
Method in brief: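 Exposure: 24 h, transiently transfected HepG2 cells. Endpoint: GAL4-UAS reporter mRNA, RT-PCR with capillary electrophoresis fluorescence. Baseline: DMSO; increases fitted.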

[10] = target: human Retinoic Acid Receptor gamma (RARg), RARG (gene 5916) (UniProt P13631); assay: ATG_RARg_TRANS: Attagene TRANS-FACTORIAL HepG2 Assay for human Retinoic Acid Receptor gamma (RARg) (AID 2283009; active = hit-call score of the fitted dose curve at least 0.9, where 1 is the maximum)
Method in brief: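 Gain-of-signal relative to DMSO is reported from fluorescent capillary electrophoresis of RT-PCR reporter products. These came from HepG2 cells expressing transfected RARg-GAL4 chimeras with UAS reporters, harvested 24 h after dosing.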

[11] = target: human RAR-related Orphan Receptor beta (RORb), RORB (gene 6096) (UniProt Q92753); assay: ATG_RORb_TRANS: Attagene TRANS-FACTORIAL HepG2 Assay for human RAR-related Orphan Receptor beta (RORb) (AID 2283010; active = hit-call score of the fitted dose curve at least 0.9, where 1 is the maximum)
Method in brief: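 Multiplexed transcription-factor reporter assay: HepG2 cells transiently carrying NR-Gal4/GAL4-UAS constructs, 24 h treatment, mRNA quantified by RT-PCR plus capillary electrophoresis fluorescence; activity scored as induction over DMSO.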

[12] = target: human Peroxisome Proliferator-activated Receptor delta (PPARd), PPARD (gene 5467) (UniProt Q03181); assay: ATG_PPARd_TRANS: Attagene TRANS-FACTORIAL HepG2 Assay for human Peroxisome Proliferator-activated Receptor delta (PPARd) (AID 2283002; active = hit-call score of the fitted dose curve at least 0.9, where 1 is the maximum)
Method in brief: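 HepG2 cells transiently transfected with multiplexed GAL4-UAS reporter units and exogenous chimeric NR-Gal4 proteins; 24 h compound exposure. Reporter mRNA measured by RT-PCR, 6-FAM labelling, HpaI digestion and capillary electrophoresis; gain of signal versus DMSO.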

[13] = target: human Retinoic Acid Receptor beta (RARb), RARB (gene 5915) (UniProt P10826); assay: ATG_RARb_TRANS: Attagene TRANS-FACTORIAL HepG2 Assay for human Retinoic Acid Receptor beta (AID 2283004; active = hit-call score of the fitted dose curve at least 0.9, where 1 is the maximum)
Method in brief: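 Fluorescent capillary-electrophoresis detection of GAL4-UAS reporter mRNA defines the endpoint, with induction over DMSO-treated wells scored as activity. Transiently transfected human hepatoma HepG2 cells expressing exogenous NR–Gal4 proteins are exposed to test chemicals for 24 h.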

[14] = BSK_3C_TissueFactor: BioMAP Diversity Plus: 3C Assay for Tissue Factor Biomarker Activity (AID 2282997); conditions: BioMAP 3C HUVEC, tissue factor biomarker readout; actives raise or lower the signal
Method in brief: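 In this endothelial system, HUVEC are treated for 24 h and Tissue Factor is assessed by ELISA, normalised to DMSO.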

[15] = BSK_3C_VCAM1: BioMAP Diversity Plus: 3C Assay for Vascular cell adhesion molecule 1 (VCAM1) Biomarker Activity (AID 2282999); conditions: BioMAP 3C HUVEC, VCAM1 ELISA, cytokine-stimulated; actives raise or lower the signal
Method in brief: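 Vascular primary endothelium (human umbilical vein) was exposed to chemicals and assayed 24 h later. VCAM-1 levels came from ELISA, with DMSO serving as baseline for bidirectional fitting.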

[16] = BSK_4H_Eotaxin3: BioMAP Diversity Plus: 4H Assay for Eotaxin 3 Biomarker Activity (AID 2283000); conditions: primary human endothelial cells (HUVEC); actives raise or lower the signal;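 for outcome: CCL26 protein level quantified by ELISA in parallel with SRB cytotoxicity check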
Method in brief: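 ELISA quantitation of CCL26 (Eotaxin-3) protein from chemically dosed human vascular endothelial cells at 24 h; increases and decreases both scored relative to DMSO-treated baseline.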

[17] = read-out: Intercellular Adhesion Molecule 1 (ICAM1), ICAM1 (gene 3383); assay: BSK_3C_ICAM1: BioMAP Diversity Plus: 3C Assay for Intercellular Adhesion Molecule 1 (ICAM1) Biomarker Activity (AID 2283003); conditions: primary human endothelial cells (HUVEC); actives raise or lower the signal
Method in brief: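 Using DMSO as baseline, bidirectional curve fitting was applied to ICAM-1 ELISA signals from HUVEC in the 3C system, measured 24 h after compound addition.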

[18] = BSK_3C_Proliferation: Cell Proliferation Assessment in the BioMAP Diversity Plus: 3C Assay (AID 2283006); conditions: primary human endothelial cells (HUVEC)
Method in brief: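 Measured here: sulforhodamine B (0.1%) staining of TCA-fixed sub-confluent umbilical vein endothelial cultures 48 h post-dosing, absorbance 560 nm. DMSO served as negative control and baseline; both signal gain and loss were modelled.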

Peroxisome proliferator-activated receptor gamma (Homo sapiens), sequence (P37231 whole entry, looked up, the tested form may be a part): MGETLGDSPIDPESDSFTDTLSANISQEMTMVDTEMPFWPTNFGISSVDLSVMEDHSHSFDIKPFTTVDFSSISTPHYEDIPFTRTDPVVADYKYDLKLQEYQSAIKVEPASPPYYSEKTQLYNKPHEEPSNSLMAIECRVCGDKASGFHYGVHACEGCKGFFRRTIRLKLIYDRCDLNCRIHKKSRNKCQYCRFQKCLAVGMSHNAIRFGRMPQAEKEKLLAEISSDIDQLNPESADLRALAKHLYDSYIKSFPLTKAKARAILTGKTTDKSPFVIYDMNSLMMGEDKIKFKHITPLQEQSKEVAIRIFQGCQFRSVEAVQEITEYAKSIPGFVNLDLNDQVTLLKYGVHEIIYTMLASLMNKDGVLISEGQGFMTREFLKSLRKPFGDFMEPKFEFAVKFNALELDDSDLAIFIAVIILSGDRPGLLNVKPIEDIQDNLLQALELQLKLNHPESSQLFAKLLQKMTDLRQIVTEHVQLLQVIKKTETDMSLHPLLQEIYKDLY
Retinoic acid receptor alpha (Homo sapiens), sequence (P10276 whole entry, looked up, the tested form may be a part): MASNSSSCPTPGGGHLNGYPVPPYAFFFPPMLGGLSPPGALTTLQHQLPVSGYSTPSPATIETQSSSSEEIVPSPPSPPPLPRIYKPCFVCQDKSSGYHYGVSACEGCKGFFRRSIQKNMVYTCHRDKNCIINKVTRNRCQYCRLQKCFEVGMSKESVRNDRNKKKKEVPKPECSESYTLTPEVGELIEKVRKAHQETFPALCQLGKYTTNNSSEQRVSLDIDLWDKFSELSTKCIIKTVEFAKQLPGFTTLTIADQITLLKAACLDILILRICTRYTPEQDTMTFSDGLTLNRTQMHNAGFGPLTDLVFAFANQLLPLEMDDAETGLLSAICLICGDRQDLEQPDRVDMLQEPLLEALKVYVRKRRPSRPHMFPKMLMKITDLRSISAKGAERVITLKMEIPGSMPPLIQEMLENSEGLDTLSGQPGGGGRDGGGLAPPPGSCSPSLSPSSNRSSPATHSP
human Retinoic Acid Receptor beta (RARb), RARB (gene 5915), sequence (P10826 whole entry, looked up, the tested form may be a part): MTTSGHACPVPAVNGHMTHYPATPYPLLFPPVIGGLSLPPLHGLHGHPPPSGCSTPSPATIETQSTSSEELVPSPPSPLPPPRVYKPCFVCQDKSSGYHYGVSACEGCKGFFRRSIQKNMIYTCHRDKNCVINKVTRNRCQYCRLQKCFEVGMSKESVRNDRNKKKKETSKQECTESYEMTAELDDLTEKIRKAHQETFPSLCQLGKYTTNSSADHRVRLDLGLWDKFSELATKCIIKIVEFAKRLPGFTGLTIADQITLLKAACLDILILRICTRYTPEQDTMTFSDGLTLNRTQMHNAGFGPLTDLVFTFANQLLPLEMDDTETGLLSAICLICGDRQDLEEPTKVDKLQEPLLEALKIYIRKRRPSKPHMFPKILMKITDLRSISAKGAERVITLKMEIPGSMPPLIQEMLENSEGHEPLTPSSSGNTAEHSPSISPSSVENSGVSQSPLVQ
Cellular tumor antigen p53 (Homo sapiens), sequence (P04637 whole entry, looked up, the tested form may be a part): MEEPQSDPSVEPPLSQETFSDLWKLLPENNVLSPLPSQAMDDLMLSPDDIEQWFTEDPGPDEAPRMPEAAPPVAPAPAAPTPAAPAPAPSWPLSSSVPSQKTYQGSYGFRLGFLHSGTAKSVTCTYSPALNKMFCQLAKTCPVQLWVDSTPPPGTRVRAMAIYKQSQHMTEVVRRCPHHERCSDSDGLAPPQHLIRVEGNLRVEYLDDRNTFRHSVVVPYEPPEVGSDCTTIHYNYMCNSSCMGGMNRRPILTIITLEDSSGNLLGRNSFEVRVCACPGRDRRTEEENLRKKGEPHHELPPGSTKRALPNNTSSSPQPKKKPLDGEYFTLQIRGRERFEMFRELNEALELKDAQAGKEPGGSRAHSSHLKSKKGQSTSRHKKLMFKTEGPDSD
Nuclear receptor subfamily 1 group I member 2 (Homo sapiens), sequence (O75469 whole entry, looked up, the tested form may be a part): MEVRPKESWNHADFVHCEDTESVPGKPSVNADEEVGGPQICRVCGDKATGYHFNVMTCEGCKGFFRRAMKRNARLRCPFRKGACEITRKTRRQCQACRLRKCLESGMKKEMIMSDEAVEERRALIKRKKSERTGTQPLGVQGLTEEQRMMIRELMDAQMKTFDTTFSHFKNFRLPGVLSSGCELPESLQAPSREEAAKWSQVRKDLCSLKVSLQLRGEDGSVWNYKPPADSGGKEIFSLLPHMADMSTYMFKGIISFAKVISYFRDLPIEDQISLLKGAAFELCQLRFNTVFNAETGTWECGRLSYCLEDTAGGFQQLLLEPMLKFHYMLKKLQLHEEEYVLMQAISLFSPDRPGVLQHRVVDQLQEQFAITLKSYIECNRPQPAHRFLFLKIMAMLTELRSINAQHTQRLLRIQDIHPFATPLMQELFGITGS
human RAR-related Orphan Receptor beta (RORb), RORB (gene 6096), sequence (Q92753 whole entry, looked up, the tested form may be a part): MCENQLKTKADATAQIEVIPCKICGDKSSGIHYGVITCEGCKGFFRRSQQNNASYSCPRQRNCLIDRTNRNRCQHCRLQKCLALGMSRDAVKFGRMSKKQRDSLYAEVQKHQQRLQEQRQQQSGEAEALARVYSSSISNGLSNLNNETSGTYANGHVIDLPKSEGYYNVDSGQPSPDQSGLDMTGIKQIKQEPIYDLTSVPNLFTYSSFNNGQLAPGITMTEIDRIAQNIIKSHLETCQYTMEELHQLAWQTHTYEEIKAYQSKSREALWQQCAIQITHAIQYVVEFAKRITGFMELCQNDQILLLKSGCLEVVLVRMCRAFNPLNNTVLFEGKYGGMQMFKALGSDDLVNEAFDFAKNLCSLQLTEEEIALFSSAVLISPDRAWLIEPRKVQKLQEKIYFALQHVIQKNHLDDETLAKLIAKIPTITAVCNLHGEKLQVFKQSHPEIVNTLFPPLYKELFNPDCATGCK
Myc proto-oncogene protein (Homo sapiens), sequence (P01106 whole entry, looked up): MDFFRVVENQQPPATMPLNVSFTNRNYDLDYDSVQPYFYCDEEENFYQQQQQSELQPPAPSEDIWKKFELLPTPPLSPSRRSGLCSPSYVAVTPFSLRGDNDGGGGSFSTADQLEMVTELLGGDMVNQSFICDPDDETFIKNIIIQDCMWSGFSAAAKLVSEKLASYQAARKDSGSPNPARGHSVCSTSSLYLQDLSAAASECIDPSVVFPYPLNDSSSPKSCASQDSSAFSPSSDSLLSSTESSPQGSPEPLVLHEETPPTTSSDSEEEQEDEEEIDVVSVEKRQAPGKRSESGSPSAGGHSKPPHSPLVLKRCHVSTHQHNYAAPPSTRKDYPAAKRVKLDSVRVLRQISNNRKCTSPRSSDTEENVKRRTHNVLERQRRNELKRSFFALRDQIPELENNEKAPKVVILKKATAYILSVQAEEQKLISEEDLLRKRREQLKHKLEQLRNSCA
human Peroxisome Proliferator-activated Receptor alpha (PPARa), PPARA (gene 5465), sequence (Q07869 whole entry, looked up, the tested form may be a part): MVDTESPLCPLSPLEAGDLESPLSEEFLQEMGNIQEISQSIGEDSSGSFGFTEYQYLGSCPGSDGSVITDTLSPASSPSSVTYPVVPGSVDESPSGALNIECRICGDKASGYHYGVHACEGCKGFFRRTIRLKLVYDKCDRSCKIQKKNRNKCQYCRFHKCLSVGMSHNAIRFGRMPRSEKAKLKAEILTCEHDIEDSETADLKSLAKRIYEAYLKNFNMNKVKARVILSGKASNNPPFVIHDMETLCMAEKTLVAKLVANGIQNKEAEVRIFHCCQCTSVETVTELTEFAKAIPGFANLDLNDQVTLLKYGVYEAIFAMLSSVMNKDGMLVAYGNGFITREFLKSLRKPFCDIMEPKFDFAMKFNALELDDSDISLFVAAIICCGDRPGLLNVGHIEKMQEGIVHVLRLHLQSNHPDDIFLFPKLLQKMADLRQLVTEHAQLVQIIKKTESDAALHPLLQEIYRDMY
human Peroxisome Proliferator-activated Receptor delta (PPARd), PPARD (gene 5467), sequence (Q03181 whole entry, looked up, the tested form may be a part): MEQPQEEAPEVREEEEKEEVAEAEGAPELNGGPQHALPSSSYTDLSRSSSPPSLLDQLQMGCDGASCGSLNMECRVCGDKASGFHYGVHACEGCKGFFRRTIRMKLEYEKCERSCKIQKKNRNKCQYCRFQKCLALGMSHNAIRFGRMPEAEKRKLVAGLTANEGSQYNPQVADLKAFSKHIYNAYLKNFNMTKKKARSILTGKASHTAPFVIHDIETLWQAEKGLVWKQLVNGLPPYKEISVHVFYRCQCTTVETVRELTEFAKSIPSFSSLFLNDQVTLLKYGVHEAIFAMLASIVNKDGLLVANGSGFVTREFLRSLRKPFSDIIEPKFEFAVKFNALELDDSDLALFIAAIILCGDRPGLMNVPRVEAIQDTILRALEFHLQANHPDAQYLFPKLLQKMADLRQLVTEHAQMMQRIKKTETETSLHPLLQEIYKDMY
human Retinoic Acid Receptor gamma (RARg), RARG (gene 5916), sequence (P13631 whole entry, looked up, the tested form may be a part): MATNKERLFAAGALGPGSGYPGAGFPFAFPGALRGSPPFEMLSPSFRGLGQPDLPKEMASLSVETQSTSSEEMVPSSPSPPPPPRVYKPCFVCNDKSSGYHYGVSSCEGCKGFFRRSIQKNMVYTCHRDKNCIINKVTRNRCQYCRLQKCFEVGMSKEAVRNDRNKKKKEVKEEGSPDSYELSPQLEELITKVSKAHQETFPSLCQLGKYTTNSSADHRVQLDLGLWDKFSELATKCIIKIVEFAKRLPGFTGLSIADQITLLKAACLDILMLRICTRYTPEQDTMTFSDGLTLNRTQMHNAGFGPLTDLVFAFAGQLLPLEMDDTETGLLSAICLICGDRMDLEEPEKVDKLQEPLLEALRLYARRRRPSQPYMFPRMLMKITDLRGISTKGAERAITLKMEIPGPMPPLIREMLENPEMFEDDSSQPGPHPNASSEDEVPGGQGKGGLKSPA

CCCC(=O)C(CC)Sc1ccoc1C (stereo not drawn)
outcome [1]: inactive | outcome [2]: inactive | AC50 [3]: 27.7 µM (active) | outcome [4]: inactive | outcome [5]: inactive | AC50 [6]: 33.6 µM (active) | AC50 [7]: 9.72 µM (active)

CCCC[P+](CCCC)(CCCC)CCCC
outcome [1]: inactive | outcome [2]: inactive | outcome [3]: inactive | outcome [4]: inactive | outcome [5]: inactive | outcome [8]: inactive | outcome [7]: inactive

C=C(CC(=O)O)C(=O)O
outcome [1]: inactive | outcome [2]: inactive | outcome [3]: inactive | outcome [4]: inactive | outcome [5]: inactive | outcome [9]: inactive | outcome [8]: inactive | outcome [6]: inactive | outcome [7]: inactive | outcome [10]: inactive | outcome [11]: inactive

CCOc1ccc(N=Nc2ccc(C=Cc3ccc(N=Nc4ccc(OCC)cc4)cc3S(=O)(=O)O)c(S(=O)(=O)O)c2)cc1
outcome [1]: inactive | outcome [2]: inactive | outcome [3]: inactive | outcome [4]: inactive | outcome [5]: inactive | outcome [12]: inactive | outcome [13]: inactive | outcome [6]: inactive | outcome [7]: inactive | outcome [10]: inactive

C=CC(C)(O)CCC=C(C)C (stereo not drawn)
outcome [1]: inactive | outcome [2]: inactive | outcome [3]: inactive | outcome [4]: inactive | outcome [14]: inactive | outcome [15]: inactive | AC50 [16]: 0.149 µM (active) | outcome [16]: inactive | outcome [9]: inactive | outcome [17]: inactive | outcome [13]: inactive | outcome [18]: inactive | outcome [6]: inactive | outcome [7]: inactive | outcome [11]: inactive

CCc1cc(C(C)(C)C)c(O)c(C(C)(C)C)c1
AC50 [1]: 54 µM (active) | outcome [2]: inactive | AC50 [3]: 52.6 µM (active) | outcome [4]: inactive | outcome [5]: inactive | outcome [13]: inactive | outcome [8]: inactive | AC50 [6]: 61 µM (active) | AC50 [7]: 26.8 µM (active)

CCCCCCC(=O)c1ccccc1
outcome [1]: inactive | outcome [2]: inactive | AC50 [3]: 121 µM (active) | outcome [4]: inactive | outcome [9]: inactive | AC50 [6]: 42.8 µM (active) | AC50 [7]: 59.2 µM (active)

C=CCCCCCCCCCC
outcome [1]: inactive | outcome [2]: inactive | outcome [3]: inactive | outcome [4]: inactive | outcome [5]: inactive | outcome [6]: inactive

CC(C)OCCO
outcome [1]: inactive | outcome [2]: inactive | outcome [3]: inactive | outcome [4]: inactive | outcome [5]: inactive | outcome [13]: inactive | outcome [7]: inactive | outcome [11]: inactive

NC1CCCCC1N (stereo not drawn)
outcome [1]: inactive | outcome [2]: inactive | outcome [3]: inactive | outcome [4]: inactive | outcome [5]: inactive | outcome [12]: inactive | outcome [8]: inactive | outcome [7]: inactive
